# An excerpt weighted towards active compounds, which were near 7.1% of everything screened.
# M1 antagonist: antagonists of rat M1 muscarinic receptor; CHO-M1 cells, Fluo-4 calcium, ACh EC80 antagonist mode; stronger effect = lower value; B-score at 10 µM; actives 3.4% (n = 64,000); AID 628, 2007;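 active means calcium fluorescence response, raw or row-and-column corrected B-score, differing from the plate sample mean either way at a set confidence level, mostly lower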
# M1 ag: M1 muscarinic receptor agonists, primary screen, CHO-M1 cells, Fluo-4 calcium, agonist mode; Muscarinic acetylcholine receptor M1; Fluo-4 calcium fluorescence; stronger effect = higher value; B-score at 10 µM; actives 3% (n = 64,000);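 active means fluorescence rise, raw or as B-score row- and column-corrected plate score, outside the 99.7% band of its plate's samples, either direction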
# PTK2B oligo ant: antagonists of Pyk2 self-association, primary screen, Q293 cells, FERM NanoBiT luminescence, HTS; Protein-tyrosine kinase 2-beta (Homo sapiens), Q14289; stronger effect = lower value; z-score (the deposit names both 25 µM and 10 µM); actives 0.83% (n = 99,000); AID 1347419, 2020;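 active means Z-score of -3 or lower, scaled per plate to the spread of control and sample wells; inactive means z-score above -3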;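 further: negative z-score means lost luminescence so less FERM oligomerization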
# Cav32 inh: Cav3.2 calcium influx blockers – cell-based, Fluo-4 calcium fluorescence, FDSS, MLSMR library, primary screen | Voltage-dependent T-type calcium channel subunit alpha-1H (Homo sapiens), O95180 | Cav3.2-expressing cells; stronger effect = lower value | B-score at 10 µM | actives 4% (n = 100,000) | AID 449739, 2010;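 active means single-dose well whose peak fluorescence ratio is a statistical outlier from its plate by either plate-standardised score or position-corrected B-score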
# Target sequence (O95180 whole entry, looked up): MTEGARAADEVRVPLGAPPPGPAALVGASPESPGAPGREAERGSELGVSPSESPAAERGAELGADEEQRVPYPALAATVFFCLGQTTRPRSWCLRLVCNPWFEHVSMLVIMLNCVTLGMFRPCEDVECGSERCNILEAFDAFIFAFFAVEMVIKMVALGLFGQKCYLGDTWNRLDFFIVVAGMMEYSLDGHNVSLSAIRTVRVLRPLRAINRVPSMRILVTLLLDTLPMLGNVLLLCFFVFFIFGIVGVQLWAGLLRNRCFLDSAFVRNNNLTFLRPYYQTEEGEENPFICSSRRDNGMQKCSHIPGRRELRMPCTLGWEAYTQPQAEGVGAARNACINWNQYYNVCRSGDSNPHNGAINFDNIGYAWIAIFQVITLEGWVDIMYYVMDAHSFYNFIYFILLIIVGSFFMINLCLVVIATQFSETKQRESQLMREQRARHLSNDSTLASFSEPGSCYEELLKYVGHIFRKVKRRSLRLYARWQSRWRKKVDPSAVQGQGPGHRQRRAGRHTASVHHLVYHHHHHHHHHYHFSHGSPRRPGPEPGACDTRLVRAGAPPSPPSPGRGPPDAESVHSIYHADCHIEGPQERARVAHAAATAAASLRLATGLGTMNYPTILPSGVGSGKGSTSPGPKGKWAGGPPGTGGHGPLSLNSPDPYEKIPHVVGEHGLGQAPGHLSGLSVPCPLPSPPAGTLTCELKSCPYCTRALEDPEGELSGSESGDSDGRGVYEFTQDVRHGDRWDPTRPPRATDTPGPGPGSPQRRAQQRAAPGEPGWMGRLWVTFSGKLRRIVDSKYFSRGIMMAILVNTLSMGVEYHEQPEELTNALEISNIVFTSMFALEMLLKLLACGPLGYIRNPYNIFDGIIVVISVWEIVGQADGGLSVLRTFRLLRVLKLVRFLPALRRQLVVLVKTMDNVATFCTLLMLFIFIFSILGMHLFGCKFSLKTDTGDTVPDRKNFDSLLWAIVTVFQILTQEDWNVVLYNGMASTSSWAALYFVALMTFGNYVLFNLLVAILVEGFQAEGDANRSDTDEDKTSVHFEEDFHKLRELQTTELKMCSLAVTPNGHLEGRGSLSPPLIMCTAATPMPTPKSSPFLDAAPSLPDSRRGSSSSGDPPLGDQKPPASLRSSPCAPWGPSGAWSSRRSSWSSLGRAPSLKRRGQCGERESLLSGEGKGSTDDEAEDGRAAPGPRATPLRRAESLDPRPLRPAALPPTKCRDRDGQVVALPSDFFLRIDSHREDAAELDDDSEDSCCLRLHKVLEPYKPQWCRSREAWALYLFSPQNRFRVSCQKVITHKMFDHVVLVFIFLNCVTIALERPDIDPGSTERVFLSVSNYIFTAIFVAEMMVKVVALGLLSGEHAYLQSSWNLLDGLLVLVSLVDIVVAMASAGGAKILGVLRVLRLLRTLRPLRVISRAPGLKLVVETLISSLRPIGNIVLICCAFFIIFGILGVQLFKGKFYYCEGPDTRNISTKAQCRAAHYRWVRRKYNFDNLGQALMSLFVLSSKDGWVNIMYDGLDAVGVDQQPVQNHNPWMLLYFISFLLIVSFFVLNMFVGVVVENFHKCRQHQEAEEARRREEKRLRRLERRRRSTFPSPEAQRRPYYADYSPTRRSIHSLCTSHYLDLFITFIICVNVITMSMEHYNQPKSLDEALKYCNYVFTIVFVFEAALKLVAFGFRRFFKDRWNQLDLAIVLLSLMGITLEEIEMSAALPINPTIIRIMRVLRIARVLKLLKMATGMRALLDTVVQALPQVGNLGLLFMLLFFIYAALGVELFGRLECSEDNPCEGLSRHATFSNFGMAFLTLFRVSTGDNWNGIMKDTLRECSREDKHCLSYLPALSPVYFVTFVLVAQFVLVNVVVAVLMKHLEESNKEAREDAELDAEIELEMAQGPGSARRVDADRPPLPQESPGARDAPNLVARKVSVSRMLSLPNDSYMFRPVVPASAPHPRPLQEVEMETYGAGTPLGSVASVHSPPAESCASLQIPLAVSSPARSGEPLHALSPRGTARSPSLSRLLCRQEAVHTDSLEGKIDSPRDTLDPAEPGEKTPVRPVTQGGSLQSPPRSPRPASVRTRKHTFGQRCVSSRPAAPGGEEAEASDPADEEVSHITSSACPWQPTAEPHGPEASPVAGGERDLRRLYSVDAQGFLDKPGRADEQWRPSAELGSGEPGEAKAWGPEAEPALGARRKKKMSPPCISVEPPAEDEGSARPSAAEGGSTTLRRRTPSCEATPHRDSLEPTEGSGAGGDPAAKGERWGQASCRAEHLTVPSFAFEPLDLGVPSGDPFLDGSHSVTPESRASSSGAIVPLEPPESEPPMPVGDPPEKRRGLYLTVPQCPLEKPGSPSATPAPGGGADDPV
# * = called active by the depositor; · = not tested or not shown.
SMILES,M1 antagonist,M1 ag,PTK2B oligo ant,Cav32 inh
Nc1cc(=O)[nH]c(SCc2ccc(Cl)cc2)n1,·,·,0.65,-0.307
Nc1ccc2c(c1)C(=O)C(=O)c1ccccc1-2,·,·,-4.09*,0.0612
COC(=O)C1=C(C(=O)OC)[C@@H]2N(C)c3ccc(OC)cc3[C@@]23C[C@@H](C(=O)OC)N(C(=O)NC2CCCCC2)C3=N1,·,·,·,0.458
CCOC(=O)Cc1nnc2c(Nc3ccc(C)cc3)nc3nonc3n12,-0.455,0.472,-0.59,1.2
CCCCCCNc1nc(NCc2ccco2)nc(OCC)n1,·,·,0.11,-7.2*
COc1ccc(S(=O)(=O)N2CCN(c3ccc(C)cc3C)CC2)cc1OC,-0.301,-0.851,·,-6.02*
CCC1=C(OC(=O)N(CC)CC)N2C(=O)OC(=NCC3CC3)[C@]2(Cc2ccccc2)[C@H]2C1=CC[C@H]1C(=O)N(CC)C(=O)[C@H]12,·,·,·,-0.54
Cc1cc(NC(c2ccc(Cl)cc2)c2ccc3cccnc3c2O)no1 (centres undefined),·,·,-0.87,-4.08*
CCOC(=O)Cn1c(S(=O)(=O)Cc2ccccc2)nc2ccccc21,-0.481,-0.556,·,0.819
Cc1c(C(=O)N2CCCCC2)nnn1-c1nonc1N,·,·,-0.14,0.499
COc1ccc(/C=N/NC(=O)c2nc(-c3ccccc3)n(-c3ccccc3)n2)cc1OC,·,·,-1.41,·
CCc1nc2ccccc2c(=O)n1NC(=O)c1c(O)c2cccc3c2n(c1=O)CCC3,1.12,0.227,1.24,-6.14*
COc1ccc(OC)c(C(c2nnnn2CCc2ccccc2)N2CCN(c3ccccc3)CC2)c1 (centres undefined),-0.0887,-1.23,-2.73,-3.52
Cc1ccc(C2Nc3ccccc3C(=O)N2Cc2ccco2)cc1 (centres undefined),-0.369,0.0328,-1.49,-1.98
CC1(C)Cc2c(sc(NC(=O)c3ccco3)c2C#N)CO1,-0.357,0.133,-0.78,-0.648
CCc1ccc(NC(=O)Cc2cn(C)c3ccccc23)cc1,·,·,-2.04,-4.82*
CCOC(=O)C1=C(CSc2nc3c(cc2C#N)CN(C)CC3)OC(N)=C(C#N)C1c1ccccc1 (centres undefined),-1.09,6.23,-0.66,-0.468
Cc1cccc(N(C)C(=O)c2cc3cc4ccc(C)cc4nc3o2)c1,0.702,1.06,-1.57,-5.1*
Cc1nonc1OCC(C)(COc1nonc1C)NC(=O)c1ccc(Cl)cc1,·,·,-0.02,-4.18*
O=C(CSc1ncn[nH]1)Nc1ccccc1Sc1ccc(Cl)cc1,·,·,-1.13,-3.87
Cc1cc(NC(=O)CCC(=O)N(Cc2cccs2)C(C(=O)NC2CCCC2)c2ccccc2)no1 (centres undefined),·,·,-0.9,-8.73*
COc1ccc(C(=O)N(Cc2nc(-c3ccc(C)cc3)no2)C2CCCCC2)cc1OC,·,·,-1.15,-4.04*
Cc1ccc(S(=O)(=O)N=S(CC2CC2(Cl)Cl)CC2CC2(Cl)Cl)cc1 (centres undefined),·,·,-0.57,-1.02
CCOc1ccc2[nH]c(=O)c(C(c3nnnn3Cc3ccco3)N3CCCC(C)C3)cc2c1 (centres undefined),-0.00408,0.0414,-0.09,-5.89*
COCC(=O)N/N=C/c1ccc(Sc2nc3ccccc3s2)o1,·,·,3.11,-3.62
SMILES,M1 antagonist,M1 ag,PTK2B oligo ant,Cav32 inh
N=c1c2c(-c3ccccc3)c(-c3ccccc3)n(Cc3ccco3)c2ncn1Cc1ccccc1,·,·,-0.17,-11.7*
CCCC(=O)NC(=S)Nc1cccc(Cl)c1N1CCCCC1,·,·,0.36,-4.98*
Cn1nc(OCC(N)=O)ccc1=O,0.101,0.00558,-0.58,-1.05
CCCC(c1nnnn1Cc1cccs1)N1CCN(c2nc3ccccc3s2)CC1 (centres undefined),-0.0107,-1.57,-3.49*,0.46
CCOC(=O)C1=C(C)NC(=O)NC1c1cn(-c2ccccc2)nc1-c1cccs1 (centres undefined),-1.58,-0.785,-1.63,-0.988
Cn1c(N)c(C(=O)CNC2CCCCC2)c(=O)n(C)c1=O,·,·,·,1.28
CC(=O)c1ccc(NC(=O)c2noc3c2CCCCC3)cc1,-0.215,0.252,-0.63,·
CCOc1cc(C(=O)Nc2ccc(S(=O)(=O)Nc3cc(C)on3)cc2)cc(OCC)c1OCC,1.36,-3.5*,-0.87,·
COc1ccc2cc(CN(CC3COCCO3)S(=O)(=O)c3ccccc3)c(=O)[nH]c2c1 (centres undefined),0.114,0.00106,-1.08,0.602
CC1(c2ccccc2)CC(C)(C)N(C(=O)C2CCCO2)c2ccccc21 (centres undefined),·,·,-0.34,-4.53*
O=C(CCCCn1c(=O)[nH]c2ccccc2c1=O)N1CCN(c2cccc(C(F)(F)F)c2)CC1,-1.49,1.51,-1.63,-9.43*
O=C(NC1CCCCC1)N1CCCc2ccccc21,-0.332,0.272,1.22,-0.229
Cc1nn(-c2ccccc2)c(Cl)c1C(=O)OC(C)C(=O)NC(=O)NC1CCCCC1 (centres undefined),·,·,-4.2*,-2.29
CC(C)=CCSc1nnc([C@@H](NC(=O)OC(C)(C)C)C(C)C)o1,-0.769,-0.196,0.25,-2.93*
COc1ccc(Cn2nnnc2C(c2cccs2)N2CCSCC2)cc1 (centres undefined),0.201,0.946,-0.4,-2.17
CC(=O)/C=C(\C)NCCNc1c(F)c(F)c(CO)c(F)c1F,-0.756,-0.0368,-0.09,0.263
Cc1cccc(-c2noc(CN(C(=O)c3c(-c4ccccc4Cl)noc3C)C(C)C)n2)c1,-1.44,-0.111,·,-5.04*
CCCCN(CCCC)S(=O)(=O)c1ccc2oc(C(=O)N3CCOCC3)c(C)c2c1,-0.383,0.284,-0.9,-4.66*
CCOC(=O)C1=C(CSc2nc3ccccc3s2)NC(=O)NC1c1cccc([N+](=O)[O-])c1 (centres undefined),·,·,-1.38,0.323
O=C(CSc1nnc(CNc2ccc(F)cc2)o1)N1CCCc2ccccc21,-0.181,-0.109,0.13,-5.27*
C/C=C/C=N/NC(=O)CN(c1ccc(Br)cc1)S(=O)(=O)c1ccccc1,·,·,-0.26,·
C#CCOCCOCCOCCNc1nc(N2CCN(C(=O)C([C@@H](C)CC)n3cc(C(N)Cc4ccc(O)cc4)nn3)CC2)nc(N2CCN(C(=O)[C@H](CCC(=O)O)n3cc(C(N)CO)nn3)CC2)n1 (some centres undefined),·,·,·,1.12
CCOc1ccc(N(CC(=O)Nc2cccc(F)c2)S(=O)(=O)c2c(C)noc2C)cc1,-0.248,0.145,·,-0.46
O=C(NC1CCCCC1)C(c1ccccc1)N(Cc1ccc2c(c1)OCO2)C(=O)c1cnsn1 (centres undefined),·,·,-2.14,-7.49*
O=C(CSCc1ccc(Cl)cc1)Nc1cccc(C(=O)Nc2ccccc2C(=O)O)c1,·,·,-0.93,-6.86*
SMILES,M1 antagonist,M1 ag,PTK2B oligo ant,Cav32 inh
C=CCN1C=CC(=C/C=C(/C#N)C(=O)OCC)C=C1,·,·,-0.27,-6.43*
COc1ccc(-n2c(C)cc(C(=O)Cn3c(NCCO)nc4ccccc43)c2C)cc1,0.113,0.722,0.67,-6.77*
Cn1cc(CC(=O)Nc2cccc(C#N)c2)c2ccccc21,0.151,-0.413,3.61,-4.22*
CCOC(=O)c1nnn(-c2nonc2N)c1CSc1ccccn1,0.442,0.498,-0.39,-0.116
O=[N+]([O-])c1cc(Cl)cc(/C=N\Nc2ccccn2)c1O,·,·,0.11,-3.75*
O=C1CSC(c2cn(-c3ccccc3)nc2-c2cccs2)N1CC1CCCO1 (centres undefined),0.144,0.914,-0.96,-5.04*
COC(=O)c1ccc(CNC(=O)/C=C/c2cc([N+](=O)[O-])ccc2OC(F)F)cc1,·,·,-0.98,0.0108

# Screens (PubChem BioAssay)
